L3MBTL1 inh = blocks human L3MBTL1; AlphaScreen L3MBTL1–H3K9me1 peptide binding; Potency, µM (doses to about 57.1 µM), inactives show at the top dose activity, negative = inhibition, most hits filed as inhibitors; 230,000 compounds, 0.66% hits; AID 485360; also: potency is read from the fitted curve at half-maximal effect; % is scaled to controls: 0 for no effect and ±100 for the full control effect; nearly all actives have a fitted effect of over 60% in size
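AlphaScreen assay: L3MBTL1 (50 nM final) was preincubated 30 min at room temperature with biotinylated H3(1-15)K9me1 peptide (75 nM final), then 30 min with library compounds; streptavidin donor and nickel chelate acceptor beads (10 ug/mL final) added, 30 min dark.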
CBFb RUNX1 block = CBF-beta/RUNX1 interaction disruption; AlphaScreen CBFb-His/RUNX1-biotin binding, biochemical; Q01196+Q13951; AID 1477; Potency, µM (doses to about 59.8 µM), without a hit: at the highest dose activity, negative = inhibition, actives largely listed as inhibitors; 230,000 tested, under 10 active; also: % of control where 0% means no effect
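Proteins preincubated together for 20 min at RT before compound addition; 15 min later, nickel and streptavidin beads were added and left 90 min prior to AlphaScreen measurement.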
Six1-Eya2 inh = blocks human Six1 binding to Eya2. Q15475+O00167. AlphaScreen GST-Six1/His-Eya2 binding, biochemical; hits give low values. activity change, % (no concentration beside the values). 360,000 compounds, 0.56% hits; in the data active = activity change below about -65%; inconclusive = mostly about -30% to -63%; also: % is scaled to controls: 0 for no effect and ±100 for the full control effect
Target sequence (O00167 whole entry, looked up): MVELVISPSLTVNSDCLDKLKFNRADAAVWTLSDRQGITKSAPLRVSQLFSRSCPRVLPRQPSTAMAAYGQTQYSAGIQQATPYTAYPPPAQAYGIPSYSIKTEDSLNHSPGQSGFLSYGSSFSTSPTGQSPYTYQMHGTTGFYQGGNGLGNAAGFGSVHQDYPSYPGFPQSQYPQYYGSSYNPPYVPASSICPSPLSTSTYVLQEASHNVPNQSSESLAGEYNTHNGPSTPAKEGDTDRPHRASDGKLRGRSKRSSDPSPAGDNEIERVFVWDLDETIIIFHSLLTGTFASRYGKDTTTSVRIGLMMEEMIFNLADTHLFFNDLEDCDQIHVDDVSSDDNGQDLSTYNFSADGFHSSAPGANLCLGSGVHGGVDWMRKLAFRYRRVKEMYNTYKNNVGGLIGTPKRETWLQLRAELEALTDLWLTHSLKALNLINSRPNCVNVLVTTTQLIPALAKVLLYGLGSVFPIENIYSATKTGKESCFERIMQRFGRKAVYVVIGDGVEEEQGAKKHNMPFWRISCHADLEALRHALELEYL
Target sequence (Q15475 whole entry, looked up): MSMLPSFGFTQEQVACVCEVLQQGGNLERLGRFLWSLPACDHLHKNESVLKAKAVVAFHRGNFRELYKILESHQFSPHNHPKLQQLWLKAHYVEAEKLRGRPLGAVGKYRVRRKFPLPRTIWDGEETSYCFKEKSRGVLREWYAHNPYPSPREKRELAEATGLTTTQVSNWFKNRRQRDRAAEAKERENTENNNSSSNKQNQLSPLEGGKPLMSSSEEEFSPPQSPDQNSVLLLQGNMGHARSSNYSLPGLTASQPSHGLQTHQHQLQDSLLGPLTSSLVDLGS
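Homogeneous AlphaScreen proximity assay pairing GST-Six1 with His-tagged Eya2 (added as 5X mix: 250 nM and 500 nM) in 50 mM Tris pH 8.0, 300 mM NaCl, 1 mM TCEP. Glutathione donor and nickel acceptor beads; 1 h, 37 °C, dark.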
MBNL1-CUG inh = MBNL1-poly(CUG) RNA binding inhibition | AID 2675 | TR-FRET MBNL1-His/biotin-(CUG)12 binding, 665/545 ratio | Potency, µM (highest dose often 57.5 µM), for inactives: at the top dose activity change, negative = inhibition, most hits filed as inhibitors | 280,000 compounds, 0.036% hits; active = well fitted inhibition curve with a large enough effect in the signal ratio, with a control signal flat, not every such curve was filed as active; inconclusive = small, poorly fitted or top-dose-only effect, or effect the other way, or a change in a side signal; inactive = no such curve, though single readings can be large or run the other way; the % refers to the signal ratio; also: potency is read from the fitted curve at half-maximal effect; % is scaled to controls: 0 for no effect and ±100 for the full control effect
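Ratiometric TR-FRET (665 over 545 nm, excitation 340 nm) tracks disruption of MBNL1-His/biotin-(CUG)12 complex after 60 min at room temperature, with compounds at 92 nM to 58 uM final.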
CtBP-E1A blk = CtBP/E1A binding inhibition; AID 651724; AlphaScreen GST-E1A/His-CtBP binding, 1536-well; hits give low values; 340,000 compounds, 0.49% hits; activity change, % (no concentration beside the values); in the data active = activity change below about -65%; inconclusive = mostly about -30% to -63%; also: % is scaled to controls: 0 for no effect and ±100 for the full control effect
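Protein mix (5X: 125 nM each GST-E1A, His-CtBP) was incubated with pinned compound 2 h at 37 deg C in dark, in 50 mM Tris pH 8.0 buffer with 300 mM NaCl. Glutathione donor and nickel acceptor beads followed; AlphaScreen signal read after 1 h.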
Eya2 phos inh = blocks the phosphatase activity of human Eya2; O00167; recombinant Eya2, OMFP fluorescence dephosphorylation (OMFP is methylfluorescein phosphate); Potency, µM (highest dose often 76.9 µM), inactives show at the highest dose activity, negative = inhibition, actives largely listed as inhibitors; 330,000 compounds, 0.006% hits; AID 488837; also: potency is read from the fitted curve at half-maximal effect; % is scaled to controls: 0 for no effect and ±100 for the full control effect
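Eya2 (0.2 uM) preincubated 10 min at ambient with compound, then OMFP substrate added at 50 uM; 10 min reaction in 50 mM HEPES pH 7.5, 50 mM NaCl, 5 uM MgCl2, 0.05% BSA, 1 mM DTT. Fluorescence read at Ex 485/Em 525 nm.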
Active calls of the source: *; ? = inconclusive; / = not tested or not shown; [ ] = dose if it differs, or a comment. Most compounds without a hit are left out; they make up all but 0.89% or so of the library. Unless noted, calls follow the shape of the dose curve; as a rule, active = well fitted curve in the direction sought with a large enough effect; inconclusive = small, poorly fitted or top-dose-only effect, or another doubt; inactive = no such curve, though single readings can be large; an effect the other way counts as inactive or inconclusive.

SMILES	L3MBTL1 inh	CBFb RUNX1 block	Six1-Eya2 inh	MBNL1-CUG inh	CtBP-E1A blk	Eya2 phos inh
COc1cc(O)c2c(=O)cc(-c3ccc(OC)c(-c4c(O)cc(O)c5c(=O)cc(-c6ccc(O)cc6)oc45)c3)oc2c1	/	-11%	/	/	/	/
CN(Cc1ccccc1)C(=O)c1ccc(Nc2nc(C(N)Cc3ccccc3)cs2)nc1 (stereo not drawn)	/	/	-24	/	?	/
O=C(Nc1ccccc1)Nc1ncc([N+](=O)[O-])s1	-15%	6%	-19	?	-14	-7%
Cc1ccc(C(=O)N/C(=C\c2ccco2)C(=O)NCCCn2ccnc2)cc1	?	?	-77*	/	-18	-7%
Cc1cc(Nc2ccc(Cl)cc2)nc(NCc2ccccc2)n1	-1%	6%	5	6%	0	-28%
O=C(NC(=S)NNC(=O)c1ccccc1O)c1ccc([N+](=O)[O-])cc1	/	/	-86*	-1%	/	-6%
COc1cc2[nH]c(=S)nc(NCc3cccc(Cl)c3)c2cc1OC	/	/	?	?	/	13%
CCc1ccccc1Nc1nn2c(=O)c3ccc(C(=O)NCc4ccccn4)cc3nc2s1	/	/	?	15%	-79*	?
O=C(CNC(=O)c1ccccc1)N/N=C/c1cc(Br)ccc1O	-5%	-11%	-65*	64%	10	3%
O=C1CCc2cc(S(=O)(=O)NCc3ccccc3Cl)cc3c2N1CC3	-3%	/	6	/	-6	27%
CCOCCCNc1nc(=S)[nH]c2cc(OC)c(OC)cc12	-4%	6%	-83*	15%	-92*	2%
O=C1C2C3C=CC(O3)C2C(=O)N1N=Cc1cccc2ccccc12 (stereo not drawn)	/	/	3	/	3	/
O=[N+]([O-])c1ccc(Oc2cccc3cccnc23)c([N+](=O)[O-])c1	-1%	0%	?	?	-79*	0%
Cc1c(N=NC2=C(O)CCCC2=O)c(=O)n(-c2ccccc2)n1C	-8%	13%	-79*	?	-92*	-18%
CCCNC(=O)OC[C@@H]1O[C@H](CCO/N=C\C[C@H]2C=C[C@H](OC(C)=O)[C@@H](COC(C)=O)O2)C=C[C@@H]1Oc1ccc(OC)cc1	/	12%[13.1 µM]	/	/	/	/
O=[N+]([O-])c1ccc2[nH]c(O)c(N=NC(=S)NCC3CCCO3)c2c1 (stereo not drawn)	-14%	-5%	-21	13%	-15	-2%
COc1ccccc1/C=C/C=N/n1c(-c2ccccn2)n[nH]c1=S	?	/	-67*	3%	/	-10%
O=C(O)/C=C/C(=O)Nc1ccc(Oc2ccc(NC(=O)/C=C/C(=O)O)cc2)cc1	25µM*	-22%	/	-6%	/	8%
Nc1nc2c(s1)COc1ccccc1-2	-5%	-4%	-9	2%	/	1%
CCOC(=O)C1=C(C)N=c2s/c(=C/c3ccco3)c(=O)n2C1c1cccc(OC)c1 (stereo not drawn)	?	-4%	-22	?	-13	11%
O=c1c2ccccc2nc(N/N=C/c2c(O)ccc3ccccc23)n1O	?	-7%	-90*	6%	-94*	-3%
COc1cccc(/C=C/C(=O)Nc2ccc3nc4n(c(=O)c3c2)CCCC4)c1OC	/	-3%	?	?	-78*	2%
Cc1nc(N/N=C/c2ccc(O)cc2)c2cnn(-c3ccccc3)c2n1	6%	-2%	?	-2%	-76*	-8%
C/C(C/C(C)=C1/SC(=S)NC1=O)=C1\SC(=S)NC1=O	/	-22%	-71*	71%	?	10%
O=[N+]([O-])c1ccc(O)c(-c2nn[nH]n2)c1	/	-12%	-92*	?	-94*	7%
SMILES	L3MBTL1 inh	CBFb RUNX1 block	Six1-Eya2 inh	MBNL1-CUG inh	CtBP-E1A blk	Eya2 phos inh
O=C1NN(c2ccccc2)C(=O)/C1=C/c1ccc(-c2ccc(Cl)c(C(=O)O)c2)o1	/	?	-11	-4%	1	-6%
Oc1ccc2ccccc2c1/C=N/Nc1nnc(-c2ncc[nH]2)c2ccccc12	/	-23%	-67*	2%	-73*	6%
COc1ccc(N2CCN(Cc3cc4c(cc3O)CCC4)CC2)cc1	/	-18%	?	-13%	-65*	14%
O=C(CN1C2=NCCN2c2ccccc21)c1ccc(Br)s1	4%	11%	-1	-1%	-7	6%
NC(=O)c1ccc(N=Cc2ccc([N+](=O)[O-])s2)cc1	13µM*	-19%	?	17%	?	-11%
CCCC(=O)NC(c1ccc(OC)cc1)c1ccc2cccnc2c1O (stereo not drawn)	?	-26%	-90*	53%	-88*	1%
CC(C)CN(C(=O)COC(=O)c1cc2c(s1)CCC2)C1CCS(=O)(=O)C1 (stereo not drawn)	20µM*	?	-1	0%	5	0%
S=c1[nH]nc(-c2ccccn2)n1/N=C/c1ccccc1	?	?	?	0%	-4	0%
CCNC(=O)CC1C(=O)N(c2ccccc2)C(=O)N1CCOC (stereo not drawn)	/	/	9	-5%	-14	-3%
Cc1c(CCC(=O)O)c(=O)oc2c(C)c3occ(-c4ccc(Br)cc4)c3cc12	/	/	-85*	130%	-84*	-3%
COc1ccccc1NS(=O)(=O)c1cc(NC(=O)c2ccncc2)ccc1N1CCOCC1	7%	-1%	-21	-25%	-24	12%
O=C(CCc1ccccc1)N1CCN(Cc2ccc(F)cc2Cl)CC1	-12%	/	0	-6%	-7	-4%
O=C(c1ccc(=O)oc1)N1CCOCC1	4.5µM*	-23%	?	16%	-11	-28%
CC1(C)c2ssc(=S)c2-c2ccccc2N1C(=O)CSC1=NCCS1	14µM*	?	?	?	?	1%
CN(C)c1ccc(-n2cccc2)cc1	?	-3%	-68*	-7%	?	-10%
O=[N+]([O-])c1ccc2c(OCc3nnc(-c4ccccc4Br)o3)ncnc2c1	-8%	-10%	-70*	/	-85*	4%
COc1ccc(N(CC(=O)Nc2ccccc2OC)S(=O)(=O)c2ccc(OC)c(OC)c2)cc1	-4%	/	-5	2%	-12	-20%
O=C(/C=C/c1ccco1)N1CCc2ccccc21	-27%	-16%	-5	11%	8	5%
O=C(O)c1cc(-c2ccc(/C=C3\NC(=O)N(c4ccc(Cl)cc4)C3=O)o2)ccc1Cl	7.9µM*	?	-19	9%	/	-4%
O=C(COC(=O)/C=C/c1ccc(F)cc1)NC1CCS(=O)(=O)C1 (stereo not drawn)	-1%	/	-2	/	-1	-33%
Cc1cc(C)c2c(c1)-c1c(ssc1=S)C(C)(C)N2C(=O)CSc1nncn1C	?	-29%	-67*	?	-67*	12%
CCC(=O)NC(c1cccs1)c1cc([N+](=O)[O-])c2cccnc2c1O (stereo not drawn)	10µM*	/	-85*	/	-83*	-5%

High-throughput results (PubChem)
